SW480 rereplic: inducers of DNA re-replication in SW480 colon cancer cells. SW480 DNA re-replication, Hoechst DNA content imaging, 48 h. Potency, µM (series often up to 46.1 µM), actives largely listed as activators. 340,000 tested, 1.8% active. AID 624297; note: nearly all actives have a fitted effect of over 55% in size
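Per well, 250 cells were exposed to pinned compound for 48 hr. Nuclear DNA was visualised with Hoechst (40 min, 37 C) and total object intensity recorded by fluorescence scanning.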
MCF10A rerep: inducers of DNA re-replication in MCF 10A breast cells; MCF 10A DNA re-replication, Hoechst nuclear intensity, 48 h; Potency, µM (doses to about 46.1 µM), most hits filed as activators; 350,000 tested, 2.9% active; AID 624296; note: nearly all actives have a fitted effect of over 50% in size
KB-V1 MDR tox: KB-V1 MDR subline cytotoxicity; 400,000 tested, 3.4% active; Potency, µM (highest dose often 46.1 µM), most hits filed as cytotoxic; AID 1347076; KB-V1 MDR cells viability, CellTiter-Glo, 72 h; note: nearly all actives have a fitted effect of over 60% in size
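Potencies derive from concentration-effect curves fitted to normalized luminescence (CellTiter-Glo) of KB-V1 cells treated for 72 h at 37 degrees C in phenol-red-free DMEM containing 10% FBS.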
KB-3-1 cytotox: KB-3-1 parental cell cytotoxicity | KB-3-1 viability, CellTiter-Glo ATP luminescence, 72 h | Potency, µM (doses to about 46.1 µM), most hits filed as cytotoxic | 400,000 tested, 1.4% active; note: nearly all actives have a fitted effect of over 60% in size
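Using CellTiter-Glo luminescence, growth of non-resistant KB-3-1 adenocarcinoma cells is assessed 72 h after pin-tool compound addition at 37 °C. Normalized responses across the concentration series yield fitted curves.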
HT1080 IDH1KD tx: HT-1080 IDH1 knockdown cell toxicity (counter line); AID 686971; Potency, µM (doses to about 46.1 µM), usual class: cytotoxic; 360,000 tested, 2% active; HT-1080 IDH1 knockdown viability, ATP luminescence, 48 h
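Cytotoxicity counter-line: IDH1KD HT-1080, 48 h, CellTiter-Glo. Curves classed by r2, magnitude and activity.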
HT1080-NT tox: kills 2HG-producing HT-1080-NT fibrosarcoma cells; HT-1080-NT fibrosarcoma viability, CellTiter-Glo ATP luminescence, 48 h; Potency, µM (highest dose often 46.1 µM), most hits filed as cytotoxic; 360,000 tested, 1.6% active;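 note: NT is the 2HG producing partner of a matched IDH1 knockdown line; nearly all actives have a fitted effect of over 55% in size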
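Toxicity toward the 2HG-producing NT line was scored as %Activity, normalised to DMSO and no-cell wells, from CellTiter-Glo luminescence after 48 hours' treatment.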
Of the large screens only hits and unclear results are named; the others gave an inactive call; ! = a repeat was not active. Compounds with a hit are over-represented: about 7.9% of the library has one in this group of screens. Calls come from the whole dose curve; as a rule, active = well fitted curve in the direction sought with a large enough effect; inconclusive = small, poorly fitted or top-dose-only effect, or another doubt; inactive = no such curve, though single readings can be large; an effect the other way counts as inactive or inconclusive.

N#C/C(=N\Nc1ccc([N+](=O)[O-])cc1)C(N)=S	MCF10A rerep inconclusive, KB-V1 MDR tox inconclusive, KB-3-1 cytotox inconclusive, HT1080 IDH1KD tx 13µM, HT1080-NT tox inconclusive
COc1ccc(CCNC(=O)c2cccc3c2C(=O)N(C2CCCCC2)C3)cc1OC	KB-V1 MDR tox 18µM
Clc1ncnc2c1oc1ccccc12	KB-3-1 cytotox inconclusive
Cc1cccc(N2CCN(C(=O)c3ccc4ccccc4c3)CC2C)c1 (stereo unspecified)	MCF10A rerep inconclusive, KB-V1 MDR tox inconclusive, KB-3-1 cytotox inconclusive
Cc1cc(C(=O)Nc2sc3c(c2C#N)CCC(C)C3)no1 (stereo unspecified)	SW480 rereplic inconclusive, MCF10A rerep 9.2µM, KB-V1 MDR tox 12µM, KB-3-1 cytotox inconclusive, HT1080 IDH1KD tx inconclusive, HT1080-NT tox inconclusive
CCOC(=O)c1c(NC(=O)c2cc(=O)c3cc(C)ccc3o2)sc2c1CCCC2	none (no result: SW480 rereplic, MCF10A rerep, HT1080 IDH1KD tx, HT1080-NT tox)
COc1cccc(C(=O)N2N=C(c3ccccc3)CC2(O)C(F)(F)F)c1 (stereo unspecified)	MCF10A rerep inconclusive, KB-V1 MDR tox 16.4µM
O=[N+]([O-])c1ccc(N/N=C/c2cn(-c3ccccc3)nc2-c2ccccc2)cc1	SW480 rereplic 10.3µM, MCF10A rerep 1.64µM, KB-V1 MDR tox inconclusive, HT1080 IDH1KD tx inconclusive, HT1080-NT tox inconclusive
O=C(C[n+]1ccc2ccccc2c1)c1ccc(NC(=O)c2ccccc2)cc1	KB-3-1 cytotox 21µM
O=[N+]([O-])c1ccc(O)c(/C=N\N=C2c3ccccc3-c3ccccc32)c1	SW480 rereplic inconclusive, MCF10A rerep inconclusive, KB-V1 MDR tox 13µM, KB-3-1 cytotox 8.2µM
COc1ccc(NC(=S)N(CCCN2CCCC2)Cc2cccn2Cc2ccc(Cl)cc2)cc1Cl	SW480 rereplic 23µM, MCF10A rerep 21µM, KB-V1 MDR tox 18µM, HT1080 IDH1KD tx inconclusive, HT1080-NT tox inconclusive
Cn1c(=O)[nH]c(=O)c2c1nc(Br)n2C/C=N/Nc1ccccc1	MCF10A rerep inconclusive, KB-3-1 cytotox 16.4µM, HT1080 IDH1KD tx 5.8µM, HT1080-NT tox 3.66µM
Cc1ccc2oc(-c3ccc(Cl)cc3)c(O)c(=O)c2c1	KB-3-1 cytotox inconclusive (no result: SW480 rereplic, MCF10A rerep, HT1080 IDH1KD tx, HT1080-NT tox)
COc1ccc(OC)c(C2CC(=O)Oc3c2c(=O)n(C)c2ccccc32)c1 (stereo unspecified)	none (no result: SW480 rereplic, MCF10A rerep, HT1080 IDH1KD tx, HT1080-NT tox)
COC(=O)C[C@H]1C[C@@H]2c3cc(NS(=O)(=O)c4cccc(OC)c4)ccc3O[C@@H]2[C@@H](CO)O1	none (no result: SW480 rereplic, MCF10A rerep)
Cc1ccc(NC(=O)c2cccs2)cc1[N+](=O)[O-]	KB-V1 MDR tox inconclusive
COc1ccccc1N1CCN(C(=O)c2cn(Cc3ccccc3)nc2-c2cccnc2)CC1	KB-V1 MDR tox inconclusive
Cc1ccc(NC(=S)N(CCCN2CCCC2)Cc2cccn2Cc2ccc(Cl)cc2)cc1Cl	SW480 rereplic inconclusive, MCF10A rerep inconclusive, HT1080-NT tox inconclusive
COc1cc(/C=N/NC2=NCCCCC2)ccc1O	HT1080-NT tox inconclusive
CCOC(=O)c1c(S(=O)(=O)N2CCCC(C(=O)NCc3ccccc3Cl)C2)c(C)n(C)c1C (stereo unspecified)	none (no result: SW480 rereplic, MCF10A rerep, HT1080 IDH1KD tx, HT1080-NT tox)
COC(=O)c1cc(C(=O)OCC(=O)NC2CCCC2)cc([N+](=O)[O-])c1	none
CCc1cccc(NS(=O)(=O)c2c(C)nc3sc(CC)nn3c2=O)c1	KB-V1 MDR tox inconclusive
CC(C)CCN1CC(O)=C(c2nc3ccccc3[nH]2)C1=N	KB-V1 MDR tox 10.3µM
CN(C(=O)c1ccc(NC(=O)Cc2cccc(NC(=O)C3CCN(C(=O)C4CC4)CC3)c2)cc1)C1CC1	none
O=C(OCc1ccc(Br)cc1)c1cc([N+](=O)[O-])ccc1N1CCOCC1	KB-V1 MDR tox 1.3µM, KB-3-1 cytotox 5.8µM, HT1080 IDH1KD tx 2.59µM, HT1080-NT tox inconclusive (no result: SW480 rereplic, MCF10A rerep)
CCC(C)c1ccc(NC(=O)C2CC3CCC2C3)cc1 (stereo unspecified)	SW480 rereplic inconclusive, MCF10A rerep 7.3µM
Cc1cc(C)c(NC(=O)CSc2nnc(CNC(=O)c3ccco3)o2)c(C)c1	none
COc1ccc(C(CNC(=O)COc2ccccc2C)N2CCOCC2)cc1 (stereo unspecified)	KB-V1 MDR tox 18.4µM
CCc1ccccc1NS(=O)(=O)c1ccc2c(c1)OCC(C(=O)N1CCCC1)O2 (stereo unspecified)	none (no result: SW480 rereplic, MCF10A rerep, HT1080 IDH1KD tx, HT1080-NT tox)
COc1ccccc1NC(=O)C(C)OC(=O)CCCc1c[nH]c2ccccc12 (stereo unspecified)	SW480 rereplic inconclusive
